Key:
Test in all cases: log2 ratio of Biotin-Ahx-Ub-VS probe labelling (fragment/DMSO); higher = less target engagement (more negative = stronger competition), active = hit call of the paper (q ≤ 0.05, log2 ratio ≤ -1)
Conditions in all cases: compound concentration: 200 uM; treatment time: 3 h
ALG13 = target: T1, ALG13 (UniProt Q9NP73)
T1 sequence (whole entry): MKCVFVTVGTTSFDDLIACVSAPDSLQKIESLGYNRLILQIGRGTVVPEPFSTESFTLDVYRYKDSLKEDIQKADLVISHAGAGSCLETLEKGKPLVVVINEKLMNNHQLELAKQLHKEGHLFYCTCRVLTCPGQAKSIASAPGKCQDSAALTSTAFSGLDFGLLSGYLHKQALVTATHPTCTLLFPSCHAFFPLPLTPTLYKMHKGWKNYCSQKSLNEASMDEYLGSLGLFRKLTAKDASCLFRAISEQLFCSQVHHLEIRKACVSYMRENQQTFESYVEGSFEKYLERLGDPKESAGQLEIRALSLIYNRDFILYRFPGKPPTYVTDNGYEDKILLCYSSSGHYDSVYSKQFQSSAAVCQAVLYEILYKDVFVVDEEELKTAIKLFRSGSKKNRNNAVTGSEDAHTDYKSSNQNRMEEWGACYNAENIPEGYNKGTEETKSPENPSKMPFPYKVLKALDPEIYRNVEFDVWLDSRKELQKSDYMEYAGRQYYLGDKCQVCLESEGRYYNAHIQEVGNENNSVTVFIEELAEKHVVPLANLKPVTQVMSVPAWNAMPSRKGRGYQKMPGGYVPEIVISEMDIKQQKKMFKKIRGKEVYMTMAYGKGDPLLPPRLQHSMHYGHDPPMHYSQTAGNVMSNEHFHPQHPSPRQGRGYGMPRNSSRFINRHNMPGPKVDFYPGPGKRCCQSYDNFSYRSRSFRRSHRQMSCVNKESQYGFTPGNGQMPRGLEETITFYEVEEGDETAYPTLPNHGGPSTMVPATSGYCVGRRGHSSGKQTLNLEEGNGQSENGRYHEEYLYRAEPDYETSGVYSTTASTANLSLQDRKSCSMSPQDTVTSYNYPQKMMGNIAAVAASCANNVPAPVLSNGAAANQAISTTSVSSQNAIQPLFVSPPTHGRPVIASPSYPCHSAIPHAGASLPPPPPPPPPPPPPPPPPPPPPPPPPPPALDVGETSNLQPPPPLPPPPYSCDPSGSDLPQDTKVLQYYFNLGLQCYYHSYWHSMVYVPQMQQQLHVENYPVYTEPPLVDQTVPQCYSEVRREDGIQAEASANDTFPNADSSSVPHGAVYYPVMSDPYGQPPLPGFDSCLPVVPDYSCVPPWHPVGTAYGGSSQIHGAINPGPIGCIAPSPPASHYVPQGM
Summary of the method: (§1)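 Triplicate samples of HEK293T lysate, 495 µg each, received fragment at 200 µM or vehicle for 3 h, followed by Biotin-Ahx-Ub-VS (0.5 µM final) for 1 h. After NeutrAvidin enrichment of labelled DUBs and LysC/trypsin digestion, peptides were run by diaPASEF LC-MS/MS. The values are average log2 fragment/vehicle ratios from global-median-normalised Spectronaut label-free quantities, tested by unpaired t-test on proteins having ≥2 unique peptides.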

ATXN3 = ATXN3 (UniProt P54252)
Summary of the method: as §1

BAP1 = target: T2, BAP1 (UniProt Q92560)
T2 sequence (whole entry): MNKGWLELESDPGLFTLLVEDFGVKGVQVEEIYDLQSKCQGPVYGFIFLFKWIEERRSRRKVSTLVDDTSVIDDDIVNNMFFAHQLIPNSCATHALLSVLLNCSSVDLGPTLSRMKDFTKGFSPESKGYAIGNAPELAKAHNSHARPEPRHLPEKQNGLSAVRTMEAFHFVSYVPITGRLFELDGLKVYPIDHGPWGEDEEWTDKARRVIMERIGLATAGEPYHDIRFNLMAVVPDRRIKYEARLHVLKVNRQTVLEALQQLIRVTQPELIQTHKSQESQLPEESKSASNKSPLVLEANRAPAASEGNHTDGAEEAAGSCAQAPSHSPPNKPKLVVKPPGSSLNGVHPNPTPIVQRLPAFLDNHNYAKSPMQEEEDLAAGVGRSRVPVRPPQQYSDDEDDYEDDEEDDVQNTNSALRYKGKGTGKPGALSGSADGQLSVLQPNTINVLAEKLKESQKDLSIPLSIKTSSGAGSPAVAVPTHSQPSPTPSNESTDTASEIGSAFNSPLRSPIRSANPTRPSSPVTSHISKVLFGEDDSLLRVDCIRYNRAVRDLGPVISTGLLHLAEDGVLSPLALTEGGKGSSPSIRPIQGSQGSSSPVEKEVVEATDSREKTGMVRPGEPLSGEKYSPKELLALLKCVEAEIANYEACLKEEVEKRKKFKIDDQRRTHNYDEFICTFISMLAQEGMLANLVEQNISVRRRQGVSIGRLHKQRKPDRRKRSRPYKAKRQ
Summary of the method: as §1

EIF3F = EIF3F (UniProt O00303)
Summary of the method: as §1

EIF3H = EIF3H (UniProt O15372)
Summary of the method: as §1

FAM105A = target: T3, FAM105A (UniProt Q9NUU6)
T3 sequence (whole entry): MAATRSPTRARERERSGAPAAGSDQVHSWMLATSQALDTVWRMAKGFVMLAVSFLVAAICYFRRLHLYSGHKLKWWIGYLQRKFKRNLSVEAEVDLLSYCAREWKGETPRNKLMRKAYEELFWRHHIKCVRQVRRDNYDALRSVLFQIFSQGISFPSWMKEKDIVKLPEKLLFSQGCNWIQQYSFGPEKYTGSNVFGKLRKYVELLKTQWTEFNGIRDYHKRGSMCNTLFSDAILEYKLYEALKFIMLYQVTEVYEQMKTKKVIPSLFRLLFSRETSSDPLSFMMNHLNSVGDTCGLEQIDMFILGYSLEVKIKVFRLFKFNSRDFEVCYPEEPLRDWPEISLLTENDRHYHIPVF
Summary of the method: as §1

OTUB1 = OTUB1 (UniProt Q96FW1)
Summary of the method: as §1

OTUD4 = target: T4, OTUD4 (UniProt Q01804)
T4 sequence (whole entry): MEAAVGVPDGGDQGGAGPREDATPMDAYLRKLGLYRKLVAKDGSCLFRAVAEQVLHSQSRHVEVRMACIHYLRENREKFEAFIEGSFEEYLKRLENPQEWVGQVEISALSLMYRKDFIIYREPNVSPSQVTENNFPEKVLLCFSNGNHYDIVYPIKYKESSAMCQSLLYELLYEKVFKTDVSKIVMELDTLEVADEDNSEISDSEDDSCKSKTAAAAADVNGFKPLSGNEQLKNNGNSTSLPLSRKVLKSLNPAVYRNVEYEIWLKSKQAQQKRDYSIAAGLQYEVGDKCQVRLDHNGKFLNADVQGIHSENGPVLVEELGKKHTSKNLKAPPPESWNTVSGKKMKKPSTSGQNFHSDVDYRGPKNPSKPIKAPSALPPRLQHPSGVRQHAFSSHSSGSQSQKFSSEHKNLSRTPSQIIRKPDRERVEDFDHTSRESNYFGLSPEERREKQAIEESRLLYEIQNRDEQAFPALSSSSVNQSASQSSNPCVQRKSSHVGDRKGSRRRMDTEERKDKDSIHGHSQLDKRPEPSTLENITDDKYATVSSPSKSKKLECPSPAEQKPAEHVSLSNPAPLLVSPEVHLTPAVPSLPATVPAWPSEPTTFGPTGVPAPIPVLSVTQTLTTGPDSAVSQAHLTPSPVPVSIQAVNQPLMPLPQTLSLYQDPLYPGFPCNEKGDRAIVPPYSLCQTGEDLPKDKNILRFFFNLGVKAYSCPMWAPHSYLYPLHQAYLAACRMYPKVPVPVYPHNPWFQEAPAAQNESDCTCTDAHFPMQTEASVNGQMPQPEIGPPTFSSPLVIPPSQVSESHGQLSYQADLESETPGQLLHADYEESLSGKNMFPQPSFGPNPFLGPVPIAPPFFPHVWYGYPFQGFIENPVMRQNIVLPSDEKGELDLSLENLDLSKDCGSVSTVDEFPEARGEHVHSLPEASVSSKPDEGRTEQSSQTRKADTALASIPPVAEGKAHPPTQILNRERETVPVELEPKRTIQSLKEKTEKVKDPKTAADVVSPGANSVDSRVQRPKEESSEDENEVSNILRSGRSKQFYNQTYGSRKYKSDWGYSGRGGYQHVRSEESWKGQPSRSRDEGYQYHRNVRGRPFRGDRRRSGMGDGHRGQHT
Summary of the method: as §1

OTUD5 = target: T5, OTUD5 (UniProt Q96G74)
T5 sequence (whole entry): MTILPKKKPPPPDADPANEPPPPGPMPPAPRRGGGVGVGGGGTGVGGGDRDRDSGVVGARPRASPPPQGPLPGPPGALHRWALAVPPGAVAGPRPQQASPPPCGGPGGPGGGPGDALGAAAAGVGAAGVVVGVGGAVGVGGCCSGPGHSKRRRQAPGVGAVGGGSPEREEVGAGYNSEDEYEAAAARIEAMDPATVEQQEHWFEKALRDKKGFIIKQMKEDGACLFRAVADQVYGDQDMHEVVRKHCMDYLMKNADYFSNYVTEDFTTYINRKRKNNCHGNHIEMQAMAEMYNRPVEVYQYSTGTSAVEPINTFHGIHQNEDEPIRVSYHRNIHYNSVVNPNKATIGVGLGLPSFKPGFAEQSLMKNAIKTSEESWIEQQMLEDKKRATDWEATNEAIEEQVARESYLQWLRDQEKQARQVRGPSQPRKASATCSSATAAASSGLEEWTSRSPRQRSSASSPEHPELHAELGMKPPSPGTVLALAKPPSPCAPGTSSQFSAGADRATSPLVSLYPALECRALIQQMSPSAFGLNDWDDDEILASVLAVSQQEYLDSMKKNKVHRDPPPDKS
Summary of the method: as §1

Measured: log2 ratio of Biotin-Ahx-Ub-VS probe labelling

Chain of EIF3H (O15372 whole entry): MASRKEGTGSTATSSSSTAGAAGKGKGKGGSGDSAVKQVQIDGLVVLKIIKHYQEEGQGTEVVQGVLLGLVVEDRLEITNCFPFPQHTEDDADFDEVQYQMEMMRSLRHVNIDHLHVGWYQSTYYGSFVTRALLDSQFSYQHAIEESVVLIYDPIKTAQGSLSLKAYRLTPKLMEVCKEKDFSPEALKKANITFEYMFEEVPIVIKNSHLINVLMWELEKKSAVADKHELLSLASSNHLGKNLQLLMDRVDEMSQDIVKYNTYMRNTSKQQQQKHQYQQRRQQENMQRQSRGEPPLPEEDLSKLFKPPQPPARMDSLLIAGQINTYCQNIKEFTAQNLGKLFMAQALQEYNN
Chain of ATXN3 (P54252 whole entry): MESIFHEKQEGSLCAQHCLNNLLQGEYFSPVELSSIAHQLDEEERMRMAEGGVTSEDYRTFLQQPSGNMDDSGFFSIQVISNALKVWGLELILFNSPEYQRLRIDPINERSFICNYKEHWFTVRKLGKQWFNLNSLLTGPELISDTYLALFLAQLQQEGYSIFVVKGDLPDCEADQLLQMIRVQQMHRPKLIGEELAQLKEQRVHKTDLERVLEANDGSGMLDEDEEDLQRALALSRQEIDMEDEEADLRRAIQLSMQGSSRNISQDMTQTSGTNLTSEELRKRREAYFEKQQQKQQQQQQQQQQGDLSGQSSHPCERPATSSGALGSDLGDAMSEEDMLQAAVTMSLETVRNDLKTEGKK
Chain of EIF3F (O00303 whole entry): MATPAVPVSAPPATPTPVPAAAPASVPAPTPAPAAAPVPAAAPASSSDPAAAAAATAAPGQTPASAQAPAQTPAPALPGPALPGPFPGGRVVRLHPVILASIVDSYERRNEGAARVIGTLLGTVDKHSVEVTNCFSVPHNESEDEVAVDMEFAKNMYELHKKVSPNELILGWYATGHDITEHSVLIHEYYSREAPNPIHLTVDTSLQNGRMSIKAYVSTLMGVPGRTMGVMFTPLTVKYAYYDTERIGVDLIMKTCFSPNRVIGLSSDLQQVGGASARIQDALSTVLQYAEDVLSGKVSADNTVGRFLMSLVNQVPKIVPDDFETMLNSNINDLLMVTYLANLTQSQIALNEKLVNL
Chain of OTUB1 (Q96FW1 whole entry): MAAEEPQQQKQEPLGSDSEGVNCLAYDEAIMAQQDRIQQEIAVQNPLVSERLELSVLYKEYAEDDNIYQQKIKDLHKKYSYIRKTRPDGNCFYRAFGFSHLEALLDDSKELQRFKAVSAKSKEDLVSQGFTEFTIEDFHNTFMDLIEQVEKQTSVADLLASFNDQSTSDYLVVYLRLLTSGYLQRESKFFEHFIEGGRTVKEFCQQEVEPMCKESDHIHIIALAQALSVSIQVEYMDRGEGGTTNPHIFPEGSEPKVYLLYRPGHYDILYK

CC1CN(c2ccc(NC(=O)CCl)cc2)CC(C)O1 (centres undefined)
active: BAP1 -2.48
inactive: ALG13 -0.442 | ATXN3 -0.412 | EIF3F -0.0748 | EIF3H 0.0832 | FAM105A 0.115 | OTUB1 0.133 | OTUD4 -0.357 | OTUD5 -0.371

Source: the supplement of paper PMC11732987, “Enantioselective OTUD7B fragment discovery through chemoproteomics screening and high-throughput optimisation” (Communications Chemistry, 2025)
